Results: the supplement of paper PMC12636033
± gives the standard deviation of the averaged measurements. Whole data set: some 33,000 sequences, median “E-score (rank enrichment, -0.5 to 0.5)” near -0.0043, cut for the highest 2% near 0.24. Only a selection was taken, and the highest values are over-represented in it overall.

Tested on: 2Sp-muMax20 (muMax20 with two 2,6-bis(methyl)pyridine Cys staples)
Test: PBM 8-mer E-score (E-score (rank enrichment, -0.5 to 0.5)); higher = stronger preferential binding
Procedure: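 Protein binding microarray (universal PBM chip covering all 10-mers in fixed probe flanks) with chemically synthesized human Max(13-93) bHLH-LZ analogs (not full-length Max) bearing noncanonical residues (hArg, Tha, Aib, Nle at 65) and aromatic Cys staples. Read-out per 8-mer (and its reverse complement): E-score (rank-based enrichment, -0.5 to 0.5) and Z-score of median probe intensity.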

Sequence	PBM 8-mer E-score
GTGTATTA	0.239 ± 0.069
ACCATGCT	0.211 ± 0.0076
ATTTGCCA	-0.024 ± 0.041
GGTGAAAA	-0.00809 ± 0.034
CTTCGGAA	-0.0272 ± 0.017
GCCATTCC	-0.155 ± 0.069
GCACGCGC	0.331 ± 0.018
ACTTAATA	0.156 ± 0.042
CGGCTTCC	-0.166 ± 0.13
CCGGCGGC	-0.269 ± 0.029
CATGTAAA	0.12 ± 0.055
ATTAACAA	0.161 ± 0.042
CACAAGGG	-0.0596 ± 0.022
AGGATGGC	-0.0191 ± 0.078
CCGCATCG	-0.258 ± 0.046
GCACGTTA	0.113 ± 0.039
CATTACCC	0.0244 ± 0.022
CGGGATCA	-0.0799 ± 0.0016
GACTAACA	0.0143 ± 0.0082
ACTTGGCG	-0.143 ± 0.14
CTCTCTCC	-0.18 ± 0.14
TAATATGA	0.135 ± 0.072
ATCACGCA	0.00557 ± 0.0074
CCTTTTTA	-0.0668 ± 0.03
ATTAATAG	0.197 ± 0.079

Sequence	PBM 8-mer E-score
AGTCACGC	0.26 ± 0.037
AAGTTATA	0.0392 ± 0.07
CATACAAA	0.0246 ± 0.065
ATATAATG	0.235 ± 0.0039
GCCCCATA	0.29 ± 0.019
AAGCTGTA	0.168 ± 0.027
CTTGTTTA	-0.0208 ± 0.029
CCAAACGA	-0.105 ± 0.068
GAATACGC	0.0401 ± 0.069
CATGTGGA	0.16 ± 0.0062
ATAGTATC	0.0888 ± 0.11
GGAGCAAA	0.0658 ± 0.024
GTATCATA	0.255 ± 0.024
ATACTAAA	0.145 ± 0.13
CCCCGAAG	-0.126 ± 0.04
AGAGCTAA	-0.0564 ± 0.081
CCCTCGCA	0.109 ± 0.031
ATGTGTTC	-0.00117 ± 0.0014
TTCTAAAA	-0.19 ± 0.05
ATGGTATA	0.238 ± 0.028
CGTGCACA	0.102 ± 0.071
ATCACGCG	0.247 ± 0.015
ATACCATA	0.249 ± 0.041
ACAACACG	0.185 ± 0.037
ACGTGTCG	0.18 ± 0.033

Sequence	PBM 8-mer E-score
GATGGGTA	0.249 ± 0.014
CCTCAGGA	-0.147 ± 0.12
ACCTCTGC	-0.0962 ± 0.11
TCATGTAA	0.0907 ± 0.036
CGCGGGAA	0.0597 ± 0.013
GCAACGGA	0.0572 ± 0.11
AGCACCGA	-0.129 ± 0.026
ACGTGGCA	0.217 ± 0.094
AACGTCAT	0.0419 ± 0.012
AAGAAGCT	-0.12 ± 0.0019
CGGTAACC	-0.288 ± 0.086
ACCTTAAT	0.0925 ± 0.027
AGACGTGC	-0.145 ± 0.021
ATATGTGG	0.218 ± 0.032
GGCGCGTA	0.126 ± 0.013
CACCCCAC	0.265 ± 0.007
AACGCGAC	0.0983 ± 0.018
GGCCCCAC	0.0799 ± 0.062
AATACATA	0.139 ± 0.0041
AAACATGG	0.153 ± 0.0082
CCATTTCG	-0.131 ± 0.16
ATAATATA	0.194 ± 0.04
ATGGCATC	0.193 ± 0.081
AACGCGTT	0.0704 ± 0.016
AATATTCT	0.231 ± 0.057

Sequence	PBM 8-mer E-score
AACATATG	0.0968 ± 0.03
TACATGTA	0.265 ± 0.051
AATGACAA	0.179 ± 0.025
CTGGCAAA	-0.0382 ± 0.063
AGCGCGCC	0.123 ± 0.087
AGCATGCT	0.332 ± 0.036
CAAAGGGG	0.00961 ± 0.03
CTACGTGA	-0.0272 ± 0.054
CATGTACA	0.143 ± 0.1
CTAATTAC	0.108 ± 0.024
CTAGGACC	-0.182 ± 0.025
CACGTGCG	0.4142 ± 0.0019
AATTAAGA	0.214 ± 0.0075
CGCTTAAA	0.0219 ± 0.026
CCCAACAC	0.00365 ± 0.023
CTTGATAA	0.0868 ± 0.0083
AAACTATA	0.115 ± 0.0056
AGGGCTCG	-0.212 ± 0.027
GACGTGCC	-0.0934 ± 0.065
CCCGGCGC	-0.17 ± 0.023
ATAAAAAA	0.202 ± 0.038
GCCACTTA	0.0747 ± 0.039
ATGCATTC	0.285 ± 0.048
CCCAACTA	0.161 ± 0.022
GCTTTTAA	-0.0089 ± 0.0068

Sequence	PBM 8-mer E-score
ACGTGGAA	0.188 ± 0.014
GCTGAGAA	-0.111 ± 0.028
GAGGTACA	-0.0106 ± 0.013
ACGTAGAG	-0.0148 ± 0.051
GTATGCAC	0.075 ± 0.08
GTGGGATA	0.292 ± 0.047
GAATTGGC	0.0412 ± 0.066
ACATAAAA	0.144 ± 0.037
AACTCAAA	0.172 ± 0.036
ACATAGCT	-0.143 ± 0.0071
CTAATTGA	-0.0167 ± 0.015
CTTCGAAC	-0.115 ± 0.0046
GGGCAAAC	-0.0742 ± 0.046
AGTCGCAA	0.119 ± 0.018
AGTAATAG	0.254 ± 0.02
ACTCCGGA	0.0232 ± 0.032
CCATTCGC	-0.13 ± 0.11
ATCTACTA	0.263 ± 0.086
CCATAATA	0.161 ± 0.054
ATCACGTG	0.397 ± 0.047
CAAATTTG	0.117 ± 0.032
AGATTGTC	-0.0414 ± 0.0031
ACGATCGC	0.0237 ± 0.025
ATTACCCG	-0.0469 ± 0.081
AAGATCTT	0.322 ± 0.058

Sequence	PBM 8-mer E-score
CACGTGGG	0.436 ± 0.0081
CACATTCG	0.00422 ± 0.036
CATTAGTA	-0.0474 ± 0.081
CGCGCTGA	0.00249 ± 0.09
GATATAAA	0.191 ± 0.046
GTATTGAA	0.132 ± 0.089
ACATGTGG	0.364 ± 0.031
GTAGAATA	0.253 ± 0.0027
TACGTGAA	0.0426 ± 0.043
AATATTGG	0.0895 ± 0.038
ATTTGAAA	0.168 ± 0.12
ACCAATTC	-0.0718 ± 0.0024
ATTACTGA	0.103 ± 0.074
GATGTTTA	0.0541 ± 0.02
AACAAGTT	0.0512 ± 0.042
ACGTATAA	0.125 ± 0.024
CCCAGGTA	-0.0104 ± 0.052
AATATAAG	0.249 ± 0.07
TCATATAA	0.227 ± 0.045
ATGGGGTC	0.0299 ± 0.041
ATAAGGTC	0.238 ± 0.051
CCATCTTA	-0.102 ± 0.052
TACAAAAA	0.26 ± 0.052
ATATAACA	0.184 ± 0.057
ATCAACTC	0.0114 ± 0.058

Sequence	PBM 8-mer E-score
CACCTCCG	-0.0614 ± 0.051
AACTTACC	-0.00702 ± 0.031
GCACCTAC	-0.194 ± 0.0063
GAACATAA	0.0635 ± 0.079
AAGGGTTG	0.0285 ± 0.053
GGTAGCAA	0.163 ± 0.004
CCACGCGG	0.448 ± 0.016
ACACCAGA	-0.0516 ± 0.0077
ACACGCGA	0.211 ± 0.037
ACCGCGTA	-0.0143 ± 0.044
CGAATCAG	-0.0839 ± 0.076
ATCAATTA	0.28 ± 0.041
CCTGTATA	0.0769 ± 0.072
AACAATAC	0.263 ± 0.0036
ACCACGTG	0.436 ± 0.012
TATAGTGA	0.249 ± 0.048
TATCCCGA	-0.0363 ± 0.017
CGGAATTC	-0.121 ± 0.019
ATCGATCA	0.0704 ± 0.044
CTGAACAA	-0.00871 ± 0.029
CGACATGC	0.0468 ± 0.0062
AGGGCTCA	-0.0979 ± 0.031
AGCATGCA	0.301 ± 0.023
